Reference: PubChem BioAssay (Tox21)
“And” between values parts separate entries of the source, which are not always exact repeats. Equal values may be shown once. Records with an inconclusive call do not appear. Where a call stands in place of a potency, no number is given. Some compounds were tested as several samples or in several runs, with calls that do not always agree. The source made the active and inactive calls. Unless noted, calls come from the whole dose curve; as a rule, active = well fitted curve in the direction sought with a large enough effect in the repeat runs; inconclusive = weak or mixed curves; inactive = no such curve, though single readings can be large; an effect the other way counts as inactive or inconclusive.

How the values were obtained:
[1] = qHTS assay to identify small molecule antagonists of the estrogen receptor alpha (ER-alpha) signaling pathway using the BG1 cell line in the presence of 0.1 nM 17-beta-estradiol - cell viability counter screen (AID 1259241); note: nearly all actives have a fitted effect of over 40% in size
Summary of the method: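 Cells were plated and left 24 hr, compounds in DMSO were pinned in, 17beta-estradiol was added to 0.1 nM final, and after 22 hr CellTiter-Fluor reagent was added for 30 min before fluorescence was read.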

[2] = qHTS assay to identify small molecule HDAC inhibitors (AID 1259364); note: potency is the fitted concentration of half-maximal effect;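 note: wild-type HCT-116 cells with endogenous class I/II HDAC activity; nearly all actives have a fitted effect of over 45% in size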
Summary of the method: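 HCT-116 wt cells, 1,500/well, overnight attach. Compounds (DMSO) 2 h, 37 °C. HDAC-Glo I/II, 30 min RT. Luminescence.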

[3] = qHTS assay to identify small molecule HDAC inhibitors - cell viability counter screen (AID 1259365); note: series mostly up to about 92 µM; nearly all actives have a fitted effect of over 50% in size
Summary of the method: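 Counter screen in wild-type HCT-116 cells: compounds dissolved in DMSO are pin-transferred onto overnight-plated cells and left 2hr at 37C. ATP-based CellTiter-Glo luminescence then measures viable cells.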

[4] = qHTS assay to identify small molecule agonists of the sonic hedgehog signaling (Shh) pathway - cell viability counter screen (AID 1259366); note: nearly all actives have a fitted effect of over 50% in size; note: potency is the fitted concentration of half-maximal effect
Summary of the method: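 Cells are plated at 2,000 per well and left 4hr at 37C, 5% CO2 before compound addition. After 23hr of treatment, CellTiter-Fluor reagent is added for 1hr at 37C and fluorescence is measured.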

[5] = qHTS assay to identify small molecule antagonists of the sonic hedgehog signaling (Shh) pathway - cell viability counter screen (AID 1259367); note: nearly all actives have a fitted effect of over 55% in size; note: potency is the fitted concentration of half-maximal effect
Summary of the method: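 Fluorescence read-out (CellTiter-Fluor, 1 hr at 37C) taken after 23 hr compound treatment of 3T3 Gli1-Luc cells stimulated with conditioned medium. Cells were seeded at 2,000 per well and pre-incubated 4 hr.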

[6] = qHTS assay to identify small molecule agonists of the sonic hedgehog signaling (Shh) pathway (AID 1259368; calls by dose curve; note: nearly all actives have a fitted effect of over 15% in size; note: potency is the fitted concentration of half-maximal effect)
Summary of the method: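 Following a 24 hr incubation with DMSO-dissolved compounds at 37 C, 5% CO2, Gli1-Luc NIH/3T3-derived cells received luciferase reagent for 30 min at room temperature prior to luminescence measurement.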

[7] = qHTS assay to identify small molecule antagonists of the sonic hedgehog signaling (Shh) pathway (AID 1259369; calls by dose curve; note: nearly all actives have a fitted effect of over 45% in size; note: potency is the fitted concentration of half-maximal effect)
Summary of the method: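 Read-out is luminescence from a firefly luciferase gene controlled by the Gli1 response element, in 3T3Gli1-Luc cells pre-incubated 4hr then exposed to compounds and conditioned medium for 24hr.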

[8] = qHTS assay to identify small molecule agonists of the androgen receptor (AR) signaling pathway in the presence of an antagonist - cell viability counter screen (AID 1259379); note: nearly all actives have a fitted effect of over 25% in size; note: potency is the fitted concentration of half-maximal effect
Summary of the method: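 Each compound was tested at 15 concentrations on MDA-kb2 cells in the presence of 3.0uM nilutamide. Viability was measured by CellTiter-Fluor fluorescence after a 16 hr incubation at 37C in a CO2-free atmosphere.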

[9] = qHTS assay to identify small molecule agonists of the estrogen receptor beta (ER-beta) signaling pathway - cell viability counter screen (AID 1259380); note: nearly all actives have a fitted effect of over 30% in size
Summary of the method: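 Compounds dissolved in DMSO were pin-transferred onto ER-beta-UAS-bla HEK293T cells that had settled 6 hr, and exposure ran 16 hr at 37C. Following the reporter read, CellTiter-Glo luminescence after 30 min at room temperature indicated cytotoxicity.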

[10] = qHTS assay to identify small molecule antagonists of the estrogen receptor beta (ER-beta) signaling pathway - cell viability counter screen (AID 1259382); note: series mostly up to about 92 µM; nearly all actives have a fitted effect of over 55% in size
Summary of the method: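 CellTiter-Glo ATP luminescence measured after the LiveBLAzer read in the same wells; ER-beta-UAS-bla HEK293T cells, 16 hr compound treatment with 1nM 17-beta-estradiol agonist at 37C, 5% CO2.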

[11] = qHTS assay to identify small molecule agonists or antagonists of the thyroid stimulating hormone receptor (TSHR) signaling pathway - wild type cell line counter screen (AID 1259384; calls by dose curve)
Summary of the method: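 Wild-type Hek293 cells, 800/well, 18 h at 37C, then compound with Ro20-1724 for 30 min RT. cAMP by HTRF (cAMP-d2/anti-cAMP cryptate), 1 h RT, fluorescence read. 15 concentrations, triplicates.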

[12] = target: Estrogen receptor beta (Homo sapiens) (UniProt Q92731); assay: qHTS assay to identify small molecule agonists of the estrogen receptor beta (ER-beta) signaling pathway (AID 1259377; active = well fitted activation curve with a large enough effect in the signal ratio in the repeat runs, not every such curve was filed as active; the % refers to the signal ratio)
Chain of Estrogen receptor beta (Homo sapiens) (Q92731 whole entry, looked up, the tested form may be a part): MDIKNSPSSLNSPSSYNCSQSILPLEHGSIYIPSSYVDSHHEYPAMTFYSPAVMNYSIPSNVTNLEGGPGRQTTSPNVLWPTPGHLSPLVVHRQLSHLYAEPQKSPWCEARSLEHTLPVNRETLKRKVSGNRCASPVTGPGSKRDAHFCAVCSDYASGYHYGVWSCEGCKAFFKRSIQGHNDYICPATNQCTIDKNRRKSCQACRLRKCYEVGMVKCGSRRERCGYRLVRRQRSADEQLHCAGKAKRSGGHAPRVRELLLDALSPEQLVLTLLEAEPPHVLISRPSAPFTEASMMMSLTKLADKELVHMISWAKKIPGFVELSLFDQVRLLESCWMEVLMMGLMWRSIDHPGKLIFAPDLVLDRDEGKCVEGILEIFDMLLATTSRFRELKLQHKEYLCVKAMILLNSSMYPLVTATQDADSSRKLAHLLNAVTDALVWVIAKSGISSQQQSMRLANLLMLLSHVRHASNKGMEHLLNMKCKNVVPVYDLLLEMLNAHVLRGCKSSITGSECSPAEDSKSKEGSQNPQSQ
Summary of the method: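 Agonist mode cell assay in GripTite HEK293T cells expressing an ER-beta fusion that drives beta-lactamase from an Upstream Activator Sequence; 16 hr compound exposure at 37C, then 2 h LiveBLAzer B/G FRET substrate at room temperature, fluorescence read-out.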

[13] = target: Thyrotropin receptor (Homo sapiens) (UniProt P16473); assay: qHTS assay to identify small molecule antagonists of the thyroid stimulating hormone receptor (TSHR) signaling pathway (AID 1259385; calls by dose curve; note: nearly all actives have a fitted effect of over 20% in size)
Chain of Thyrotropin receptor (Homo sapiens) (P16473 whole entry, looked up): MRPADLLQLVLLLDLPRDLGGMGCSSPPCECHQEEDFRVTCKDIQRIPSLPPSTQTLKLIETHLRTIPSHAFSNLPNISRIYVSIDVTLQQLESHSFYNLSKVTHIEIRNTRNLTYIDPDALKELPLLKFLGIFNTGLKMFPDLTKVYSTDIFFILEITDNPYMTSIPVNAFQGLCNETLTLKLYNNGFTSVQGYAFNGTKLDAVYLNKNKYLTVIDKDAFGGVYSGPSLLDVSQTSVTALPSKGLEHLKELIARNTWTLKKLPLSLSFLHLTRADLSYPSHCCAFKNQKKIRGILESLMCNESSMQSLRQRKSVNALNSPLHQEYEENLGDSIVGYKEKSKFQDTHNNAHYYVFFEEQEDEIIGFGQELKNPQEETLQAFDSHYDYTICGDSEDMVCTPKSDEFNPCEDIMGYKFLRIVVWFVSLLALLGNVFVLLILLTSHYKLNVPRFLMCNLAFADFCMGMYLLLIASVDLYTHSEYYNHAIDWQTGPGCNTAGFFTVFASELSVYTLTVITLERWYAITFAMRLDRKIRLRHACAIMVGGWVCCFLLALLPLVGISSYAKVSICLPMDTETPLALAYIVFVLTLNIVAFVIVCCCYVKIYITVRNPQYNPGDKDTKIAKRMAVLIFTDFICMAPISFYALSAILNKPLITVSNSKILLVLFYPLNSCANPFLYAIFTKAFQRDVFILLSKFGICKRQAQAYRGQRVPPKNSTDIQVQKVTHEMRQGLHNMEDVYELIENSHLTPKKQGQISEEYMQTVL
Summary of the method: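 TSHR-HEK293 cells (800/well) plated 18 h, then compounds with Ro20-1724 and TSH at 1.5 ng/mL final, 30 min at room temperature. cAMP quantified by HTRF (cAMP-d2/anti-cAMP-cryptate, 1 h); 15 concentrations in triplicate.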

[14] = target: Estrogen receptor beta (Homo sapiens) (UniProt Q92731); assay: qHTS assay to identify small molecule antagonists of the estrogen receptor beta (ER-beta) signaling pathway (AID 1259378; active = well fitted inhibition curve with a large enough effect in the signal ratio in the repeat runs, not every such curve was filed as active; the % refers to the signal ratio)
Summary of the method: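 ER-beta-UAS-bla HEK293T cells in 2% charcoal-stripped FBS medium treated with compound plus 1nM final 17-beta-estradiol for 16 hr at 37C. Beta-lactamase reporter read by FRET substrate fluorescence after 2 hours at room temperature.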

[15] = target: Estrogen receptor (Homo sapiens) (UniProt P03372); assay: qHTS assay to identify small molecule agonists of the estrogen receptor alpha (ER-alpha) signaling pathway in the presence of an antagonist (AID 1259383; calls by dose curve; note: top concentration of the series differs between compounds; nearly all actives have a fitted effect of over 15% in size)
Chain of Estrogen receptor (Homo sapiens) (P03372 whole entry, looked up): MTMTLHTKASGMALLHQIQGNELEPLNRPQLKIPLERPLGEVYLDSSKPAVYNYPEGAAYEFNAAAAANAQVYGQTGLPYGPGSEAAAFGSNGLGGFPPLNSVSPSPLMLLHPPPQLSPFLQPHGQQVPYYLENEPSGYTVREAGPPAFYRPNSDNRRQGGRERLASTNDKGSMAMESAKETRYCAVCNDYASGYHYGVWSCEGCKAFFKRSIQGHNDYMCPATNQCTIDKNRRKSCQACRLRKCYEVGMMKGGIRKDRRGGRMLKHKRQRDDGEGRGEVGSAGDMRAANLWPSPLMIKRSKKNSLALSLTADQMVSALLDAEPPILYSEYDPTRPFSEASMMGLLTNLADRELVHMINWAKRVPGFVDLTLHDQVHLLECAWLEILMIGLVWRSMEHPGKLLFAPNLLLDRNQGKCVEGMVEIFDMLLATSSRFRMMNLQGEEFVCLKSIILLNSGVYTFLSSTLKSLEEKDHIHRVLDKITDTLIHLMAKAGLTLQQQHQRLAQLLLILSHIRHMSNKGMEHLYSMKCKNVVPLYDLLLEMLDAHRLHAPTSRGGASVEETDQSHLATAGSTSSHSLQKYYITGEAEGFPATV
Summary of the method: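 Luminescent ERE-luciferase reporter, VM7Luc4E2 cells (endogenous ER-alpha); 10.0nM ICI-182,780 final; 15-point compound titration; 22hr at 37C; ONE-Glo, 30min RT.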

[16] = qHTS assay to identify small molecule antagonists of the androgen receptor (AR) signaling pathway using the MDA cell line in the presence of 0.5 nM R1881 - cell viability counter screen (AID 1259242); note: nearly all actives have a fitted effect of over 45% in size
Summary of the method: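 Cells seeded at 3,000/well and allowed 5 hr at 37C, 0% CO2 before compound transfer and R1881 (0.5 nM final) addition; 16 hr later, live-cell protease fluorescence indicated cytotoxicity.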

[17] = target: Estrogen receptor (Homo sapiens) (UniProt P03372); assay: qHTS assay to identify small molecule antagonists of the estrogen receptor alpha (ER-alpha) signaling pathway using the BG1 cell line in the presence of 0.1 nM 17-beta-estradiol (AID 1259244); note: nearly all actives have a fitted effect of over 50% in size
Summary of the method: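 Luciferase signal from VM7Luc4E2 ERE-reporter cells, co-dosed with test compound and 0.1 nM final 17beta-estradiol for 22 h, read with ONE-Glo.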

[18] = target: Androgen receptor (Homo sapiens) (UniProt P10275); assay: qHTS assay to identify small molecule antagonists of the androgen receptor (AR) signaling pathway using the MDA cell line in the presence of 0.5 nM R1881 (AID 1259243); note: nearly all actives have a fitted effect of over 50% in size
Chain of Androgen receptor (Homo sapiens) (P10275 whole entry, looked up): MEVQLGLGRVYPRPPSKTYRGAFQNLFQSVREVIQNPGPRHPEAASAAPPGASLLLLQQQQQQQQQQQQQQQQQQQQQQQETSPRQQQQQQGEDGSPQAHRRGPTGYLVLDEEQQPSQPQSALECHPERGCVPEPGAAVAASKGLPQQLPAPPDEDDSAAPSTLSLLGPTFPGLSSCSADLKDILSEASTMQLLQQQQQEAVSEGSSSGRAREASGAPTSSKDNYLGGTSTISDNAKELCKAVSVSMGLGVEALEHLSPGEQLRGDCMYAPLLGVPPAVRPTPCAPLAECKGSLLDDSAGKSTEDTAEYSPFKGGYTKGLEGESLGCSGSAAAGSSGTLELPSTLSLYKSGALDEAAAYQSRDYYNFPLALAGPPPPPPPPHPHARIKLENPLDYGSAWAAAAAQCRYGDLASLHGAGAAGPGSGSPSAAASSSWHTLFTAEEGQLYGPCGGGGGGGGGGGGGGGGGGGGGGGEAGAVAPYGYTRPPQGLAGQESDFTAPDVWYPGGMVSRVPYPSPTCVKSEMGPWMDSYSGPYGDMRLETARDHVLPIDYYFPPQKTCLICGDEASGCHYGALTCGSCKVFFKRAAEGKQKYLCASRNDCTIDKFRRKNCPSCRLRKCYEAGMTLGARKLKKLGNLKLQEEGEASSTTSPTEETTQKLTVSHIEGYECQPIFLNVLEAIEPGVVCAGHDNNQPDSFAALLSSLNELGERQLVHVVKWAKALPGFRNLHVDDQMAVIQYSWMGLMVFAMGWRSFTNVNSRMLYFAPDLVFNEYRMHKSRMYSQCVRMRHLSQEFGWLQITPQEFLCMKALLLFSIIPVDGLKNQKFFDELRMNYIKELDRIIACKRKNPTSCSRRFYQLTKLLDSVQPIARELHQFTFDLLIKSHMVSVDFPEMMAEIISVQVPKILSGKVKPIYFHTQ
Summary of the method: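 Luminescence from an AR/GR-responsive MMTV-luciferase construct in MDA-kb2 breast carcinoma cells, read 30 min after ONE-Glo, following 16 hr co-treatment with compounds and 0.5 nM R1881.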

[19] = target: Androgen receptor (Homo sapiens) (UniProt P10275); assay: qHTS assay to identify small molecule agonists of the androgen receptor (AR) signaling pathway in the presence of an antagonist (AID 1259381; calls by dose curve; note: nearly all actives have a fitted effect of over 15% in size)
Summary of the method: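 Plated MDA-kb2 cells (3,000/well) were pre-incubated 5hr, given nilutamide (3.0uM final) or buffer, then dosed with compounds in DMSO at 15 concentrations. Luciferase activity was quantified by luminescence after 16hr at 37C.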

[20] = qHTS assay to identify small molecule phospholipidosis (PLD) inducers (AID 1259344; active = well fitted curve in the direction sought with a large enough effect; an effect the other way counts as inactive or inconclusive)
Summary of the method: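 Read-out is LipidTOX Red fluorescence (ex 595/em 615) imaged in HepG2 cells after 24 h compound exposure at 37 C, with Hoechst nuclear counterstain (ex 352/em 461) allowing per-cell normalisation.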

Row | SMILES | Potency [1] | Potency [2] | Potency [3] | Potency [4] | Potency [5] | Potency [6] | Potency [7] | Potency [8] | Potency [9] | Potency [10] | Potency [11] | Potency [12] | Potency [13] | Potency [14] | Potency [15] | Potency [16] | Potency [17] | Potency [18] | outcome [19] | outcome [20]
1 | Cc1ccc(C)c(S(=O)(=O)O)c1 | inactive | inactive | inactive | inactive | inactive | inactive | inactive | inactive | inactive | inactive | inactive | – | – | – | – | – | – | – | – | –
2 | C=C(C)CC(C)(C)C | inactive | inactive | – | inactive | inactive | inactive | inactive | inactive | inactive | inactive | inactive | inactive | inactive | – | – | – | – | – | – | –
3 | N#CCC(=O)O | inactive | inactive | inactive | inactive | inactive | inactive | inactive and 54.5 µM (active) | inactive | inactive | inactive | inactive | inactive | inactive | inactive | inactive | – | – | – | – | –
4 | Cc1cccc(C)c1[N+](=O)[O-] | inactive | inactive | inactive | inactive | inactive and 48.6 µM (active) | inactive | inactive and 24.3 µM (active) | inactive | inactive | inactive | inactive | inactive | inactive | – | – | – | – | – | – | –
5 | CS(=O)(=O)c1ccc(Cl)cc1 | inactive | inactive | inactive | inactive | inactive | inactive | – | inactive | inactive | inactive | inactive | inactive | inactive | inactive | – | – | – | – | – | –
6 | c1cnc2c(c1)ccc1cccnc12 | – | 19.5 µM (active) and 24.3 µM (active) and 27.3 µM (active) | inactive | 24.6 µM (active) | 13.8 µM (active) and 68.6 µM (active) and 43.3 µM (active) | 3.09 µM (active) and 24.3 µM (active) and 21.7 µM (active) | inactive | 15.5 µM (active) and 30.6 µM (active) and 21.7 µM (active) | – | – | inactive | – | – | – | – | inactive | – | – | – | –
7 | C1CCCNCC1 | inactive | inactive | inactive | inactive | inactive | inactive | inactive | inactive | inactive | inactive | inactive | inactive | – | – | inactive | – | inactive | – | – | –
8 | COc1ccc(N)c(OC)c1 | inactive | inactive | – | inactive | – | inactive | 9.31 µM (active) | inactive | – | inactive | inactive | – | inactive | – | inactive | – | – | – | – | –
9 | CO[Si](CCCNCCN)(OC)OC | inactive | inactive | inactive | 5.53 µM (active) and inactive | 15.6 µM (active) and inactive | inactive | – | inactive | inactive | inactive | inactive | inactive | inactive | – | – | – | – | inactive | inactive | –
10 | Cc1cc(C)c(O)c(C)c1 | inactive | inactive | – | inactive | inactive | inactive | – | inactive | inactive | inactive | inactive | – | inactive | – | inactive | – | – | – | – | –
11 | Cc1cc(CC(=O)O)n(C)c1C(=O)c1ccc(Cl)cc1 | inactive | inactive | inactive | inactive | inactive | inactive | – | inactive | inactive | inactive | inactive | inactive | – | inactive | – | – | – | – | – | inactive
12 | NC(N)=S | inactive | inactive | – | inactive | inactive | inactive | inactive | inactive | inactive | inactive | inactive | – | inactive | – | inactive | – | – | – | – | –
13 | CCCOCC(C)O (centres undefined) | inactive | inactive | – | inactive | inactive | inactive | inactive | inactive | – | inactive | inactive | – | – | – | – | – | – | inactive | inactive | –
14 | NC(=O)c1ncn([C@@H]2O[C@H](CO)[C@@H](O)[C@H]2O)n1 | inactive | inactive | inactive | inactive | inactive | inactive | inactive | inactive | – | inactive | – | – | – | – | – | – | – | – | – | inactive
15 | CC(=O)OC(C)(C)C1CC=C(C)CC1 (centres undefined) | inactive | inactive | inactive | inactive | inactive | inactive | inactive | inactive | – | inactive | inactive | – | – | – | inactive | – | – | – | – | –
16 | CN1CCCC1=O | inactive | inactive | inactive | inactive | inactive | inactive | inactive | inactive | inactive | inactive | – | inactive | – | inactive | inactive | – | – | – | – | –
17 | Brc1ccc(Oc2ccc(Br)cc2)cc1 | inactive | inactive | – | inactive | inactive | inactive | – | inactive | – | inactive | inactive | – | – | – | – | – | – | – | – | –
18 | COc1c(Cl)ccc(Cl)c1C(=O)O | inactive | inactive | inactive | inactive | inactive | inactive | inactive | inactive | inactive | inactive | inactive | inactive | inactive | – | inactive | – | – | – | – | –
